Measured values: PubChem BioAssay (NCI)
Where “and” joins values, the source holds several entries; their conditions need not be identical. Equal values may be shown once. About 79,000 compounds went through this panel and 15% of them were active in at least one assay; those are over-represented in the sample as a whole. Cut-off read from the data, not from the text of the source: active = growth inhibition above about 70%; inactive = the rest.

Key:
[1] = NCI Yeast Anticancer Drug Screen. Data for the rad50 strain (AID 155);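 note: 0% = growth of vehicle-only cultures of the same strain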; settings: S. cerevisiae rad50 strain growth inhibition; at 50.0 µM; stronger effect = higher value
Summary of the method: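 Readout: growth inhibition relative to vehicle-treated cultures. Compound exposure was carried out in a genetically defined yeast strain deficient in DNA damage repair.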

[2] = NCI Yeast Anticancer Drug Screen. Data for the mec2-1 strain (AID 157); settings: S. cerevisiae mec2-1 strain, at 50.0 µM, stronger effect = higher value
Summary of the method: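 Test agents were screened against the mec2-1 yeast strain, with defined DNA repair or cell cycle alteration. Growth was scored as inhibition against vehicle-only controls.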

[3] = NCI Yeast Anticancer Drug Screen. Data for the sgs1 mgt1 strain (AID 161);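 note: 0% = growth of cultures given vehicle only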; settings: S. cerevisiae sgs1 mgt1 strain, at 50.0 µM, stronger effect = higher value
Summary of the method: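 Test agents were incubated with a DNA-repair-mutant yeast strain. Growth was then read and compared against vehicle-treated controls.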

[4] = NCI Yeast Anticancer Drug Screen. Data for the cln2 rad14 strain (AID 165);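 note: 0% = growth equal to vehicle treated cultures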; settings: S. cerevisiae cln2 rad14 strain, at 50.0 µM, stronger effect = higher value
Summary of the method: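 Growth of compound-exposed yeast (cln2 rad14 genotype) measured and expressed as inhibition relative to vehicle.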

[5] = NCI Yeast Anticancer Drug Screen. Data for the bub3 strain (AID 167); settings: S. cerevisiae bub3 mutant strain, at 50.0 µM, stronger effect = higher value
Summary of the method: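 Readout: yeast growth inhibition, expressed relative to vehicle-only wells. The test organism is a mutant strain from a panel with lesions in DNA repair or checkpoint genes.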

[6] = NCI Yeast Anticancer Drug Screen. Data for the mlh1 rad18 strain (AID 175); settings: S. cerevisiae mlh1 rad18 strain growth inhibition; at 50.0 µM; stronger effect = higher value
Summary of the method: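 In this whole-cell yeast screen, a strain with altered DNA damage repair is challenged with compound, and its growth is measured against matched vehicle-treated controls.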

Measured: growth inhibition

CCCc1ccc(OC2OC(COC(C)=O)C(OC(C)=O)C(OC(C)=O)C2OC(C)=O)cc1 (configuration not stated)
inactive: [1] -7% and -12.6% | [2] -9.65% and 2.4% | [3] -13.5% and 9.65% | [4] -5.25% and 3.95% | [5] -37% and 5.1% | [6] -8.05% and 4.1%

Nc1cc(=O)[nH][nH]1
inactive: [1] -11.7% and -11.5% | [2] -9.65% and -5.8% | [3] -2.15% and -22.4% | [4] -5.9% and -7.35% | [5] -17.8% and -0.2% | [6] -15.8% and -9.2%

O=[N+]([O-])C(CO)(CO)CO
inactive: [1] -11.3% and 11.1% | [2] -6.25% and 1.95% | [3] -6% and 6.85% | [4] -22.4% and 3.45% | [5] -2.55% and 2.6% | [6] -7.2% and 2.65%

CC12CCC(C1)C(C)(C)C2OC(=O)c1ccccc1C(=O)O (configuration not stated)
inactive: [1] 11.5% and 22.9% | [2] 29.1% and -13.2% | [3] 20.4% and -25.9% | [4] 4.6% and -8.6% | [5] 13.8% and 1.3% | [6] 8.9% and 5.2%

CC(=O)Nc1ccc(C=O)cc1
inactive: [1] 13.1% and 25.1% | [2] 3.5% and 19.1% | [3] 14.8% and 24.1% | [4] -18.1% and 8.75% | [5] -4.15% and -9.2% | [6] 4.9% and 28%

OC1CC2CCC(C1)S2 (configuration not stated)
inactive: [1] -1.3% and 4.3% | [2] -25.3% and -2.75% | [3] -3.7% and 13.3% | [4] 9.85% and 13.3% | [5] 2.5% and 4.4% | [6] -11.6% and -1.55%

O=C(O)C1CCCC2C(O)CCC(=O)C12 (configuration not stated)
inactive: [1] -23.5% and -14.2% | [2] -16.3% and -6.8% | [3] -12.7% and -5.6% | [4] -5.45% and 4.25% | [5] -12.9% and -5.9% | [6] -29.4% and -32%

CC/C(=N/NC(N)=O)C1=CCCCC1
inactive: [1] -5.6% and 3.4% | [2] -3.7% and -0.85% | [3] -1.5% and -15.2% | [4] -35.5% and -33.9% | [5] -15.2% and -9.7% | [6] -0.4% and -14.7%

Cc1cc(=O)[nH]c2ccc(Cc3ccccc3)cc12
inactive: [1] -1.2% and 28.1% | [2] 10.4% and 5.75% | [3] -7.75% and 17.6% | [4] -26.2% and 6% | [5] -4.6% and -2.65% | [6] 16.9% and 21.9%

Nc1nc(N)c(Br)c(=O)[nH]1
inactive: [1] -11.3% and 9% | [2] -36.4% and -24.6% | [3] -11.3% and -38.1% | [4] 12.2% and -83.6% | [5] -10.9% and -13.3% | [6] -6.75% and -21.4%

CCCCc1c(C)[nH]c(=S)[nH]c1=O
inactive: [1] -6.15% and 5.3% | [2] -14.8% and -14.1% | [3] -4.35% and 0.4% | [4] -6.1% and 13.2% | [5] -0.05% and 15% | [6] -5.45% and 2%

CC(=O)OCC(OC(C)=O)C(OC(C)=O)C(OC(C)=O)C(C=NN(C(C)=O)S(=O)(=O)c1ccc(/C=C2\NC(=O)NC2=O)cc1)OC(C)=O (configuration not stated)
inactive: [1] 2.7% and 15.3% | [2] 13.4% and 0.65% | [3] 26.6% and 11.7% | [4] 24.1% and 30.6% | [5] -5.25% and 7.15% | [6] 25.8% and 18.2%

CC(=O)NC(C(=O)O)=C(C)C
inactive: [1] -9.2% and 18% | [2] -7.55% and -6.25% | [3] -1.45% and 13.9% | [4] -16.9% and 16.8% | [5] 7.95% and 2.25% | [6] -5.2% and 27.9%

CCCCCCC1OCC(COC)O1 (configuration not stated)
inactive: [1] 5.25% and 2.25% | [2] -3.1% and -10.5% | [3] -1.9% and -11.1% | [4] -4.55% and 6% | [5] 0.5% and -2.35% | [6] -2.45% and -10.2%

CCN(CC)CCCNC
inactive: [1] 6.2% and 26.6% | [2] -4.75% and 7.75% | [3] 3.2% and 3.7% | [4] 2.25% and -25.1% | [5] -9.6% and -4.5% | [6] 7.3% and 25.2%

COC(=O)c1ccc(O)cc1
inactive: [1] 27.3% and 4.9% | [2] 14.6% and 25.4% | [3] 13.8% and 12.4% | [4] 3.9% and 14.8% | [5] -11.6% and -4.5% | [6] 8.9% and -0.35%

Cc1ccc(CCO)cc1
inactive: [1] 2.3% and 2.65% | [2] 0.95% and 2.6% | [3] 6.95% and -28.1% | [4] 0.5% and -47.2% | [5] -4.9% and -6.4% | [6] -2.75% and 0.35%

C[N+](C)(C)CCO
inactive: [1] -16.1% and 2.25% | [2] -22.9% and -8.65% | [3] -5.85% and -6.65% | [4] 21.1% and 13.4% | [5] 16.5% and 16.8% | [6] 0.85% and -2.2%

CN(C)CC1CCCCC(CN(C)C)C1=O (configuration not stated)
inactive: [1] -23.1% and -15.7% | [2] -5.8% and 2.95% | [3] -14.8% and -8.7% | [4] 4.4% and -52.7% | [5] -11.8% and 7.95% | [6] -13.6% and -8.7%

COc1ccc2c(c1OC)C(=O)N1C2=Cc2c(cc3c(c2OC)OCO3)CC1N(C)C (configuration not stated)
inactive: [1] 16.7% and 30.1% | [2] -26.1% and 33.8% | [3] 39.9% and 57.1% | [4] 12.3% and 13% | [5] -11.8% and 17.6% | [6] 12.7% and 41.2%

OCC1CCCCO1 (configuration not stated)
inactive: [1] 0.3% and 1.8% | [2] -13.7% and -6.7% | [3] 2.4% and -24.7% | [4] -1.65% and -37.9% | [5] 7.65% and -10.8% | [6] 3% and -8.4%

O=C(CCc1ccccc1)CCc1ccccc1
inactive: [1] -28.6% and 33.6% | [2] -4.3% and 4.85% | [3] 28.8% and 7.55% | [4] -30.9% and 27.6% | [5] 0.55% and 35.2% | [6] -20.4% and 26.6%
